# Rows were chosen to be rich in hits. Some 21% of all compounds tested hit in one or more screens of this group.
# TDP1 cell noCPT = qHTS for Inhibitors of human tyrosyl-DNA phosphodiesterase 1 (TDP1): qHTS in cells in absence of CPT. DT40 Tdp1-/- hTDP1 cells, no CPT, ATP luminescence, 48 h. Potency, µM (highest dose often 46.2 µM), without a hit: top-dose activity change, negative = growth inhibition, most hits filed as inhibitors. 420,000 tested, 15% active; also: potency is read from the fitted curve at half-maximal effect; nearly all actives have a fitted effect of over 55% in size
#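 DT40 Tdp1-/-;hTDP1 cells, no CPT (DMSO vehicle only), 400 cells/well; compounds pin-transferred; ≥48 hr, 37 °C; CellTiter-Glo 30 min RT dark, luminescence read.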
# Gal4-VP16 FLuc = VP16 counterscreen qHTS for inhibitors of ROR gamma transcriptional activity. Potency, µM (series often up to 53.6 µM), for the others: at the highest dose activity, negative = inhibition, usual class: inhibitors. AID 2546, 2010. 310,000 tested, 3.5% active. Drosophila S2 Gal4-VP16 UAS-luciferase, luminescence, 20 h;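 also: Gal4-VP16 expression switched on by copper sulfate through the metallothionein promoter; potency is read from the fitted curve at half-maximal effect; nearly all actives have a fitted effect of over 50% in size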
# IL1B secr inh = qHTS for Inhibitors of Inflammasome Signaling: IL-1-beta AlphaLISA Primary Screen; activity change, % at 57.5 µM; THP-1 LPS/ATP IL-1B secretion, AlphaLISA, 16 h; hits give low values; 360,000 tested, 4.7% active; in the data active = activity change below about -50%; inconclusive = mostly about -30% to -49%
#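 THP-1 cells pretreated 1 hr with compounds (up to 57.5 uM final), then stimulated with LPS (250 ng/mL final) plus ATP (1.25 mM final); secreted IL-1B measured by AlphaLISA after 16 hr, decreased signal indicating inhibition.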
# DT40 TDP1 CPT = qHTS for Inhibitors of human tyrosyl-DNA phosphodiesterase 1 (TDP1): qHTS in cells in presence of CPT; chicken DT40 Tdp1-/-;hTDP1 cells + 20 nM CPT, ATP luminescence, 48 h; Potency, µM (series often up to 46.2 µM), inactives show top-dose activity change, negative = growth inhibition, hits mostly inhibitors; 420,000 tested, 12% active; AID 686979, 2013; also: potency is read from the fitted curve at half-maximal effect; nearly all actives have a fitted effect of over 55% in size
#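 Cell growth measured by CellTiter-Glo luminescence after a minimum 48 h, 37 C compound exposure with 20 nM CPT in Tdp1-knockout DT40 cells stably expressing hTDP1, seeded 400/well; qHTS titration format.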
# ELG1 repair inh = qHTS screen for small molecules that inhibit ELG1-dependent DNA repair in human embryonic kidney (HEK293T) cells expressing luciferase-tagged ELG1; HEK293T ELG1-luciferase reporter, luminescence, 16 h; DNA damage induced by 5-fluorouridine; Potency, µM (top dose mostly 46.1 µM), for inactives: at the highest dose activity change, negative = inhibition, usual class: inhibitors; 330,000 tested, 2.3% active; AID 504467, 2011; also: potency is read from the fitted curve at half-maximal effect; nearly all actives have a fitted effect of over 55% in size
#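 Cells (2,000 per well) received 5-fluorouridine plus test compound or DMSO and were incubated 16 hr at 37 °C, 5% CO2. Luciferase activity was read by luminescence 30 min after ONE-Glo addition; signal suppression marked inhibition of damage-induced ELG1 function.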
# RORgamma inh = qHTS for inhibitors of ROR gamma transcriptional activity. 310,000 tested, 5.4% active. Drosophila S2 Gal4-RORgamma UAS-luciferase reporter, 20 h. Nuclear receptor ROR-gamma (Mus musculus), P51450. Potency, µM (titrated, usually from 53.6 µM), for the others: at the top dose activity change, negative = inhibition, actives largely listed as inhibitors; also: potency is read from the fitted curve at half-maximal effect; nearly all actives have a fitted effect of over 60% in size
# Target sequence (P51450 whole entry, looked up, the tested form may be a part): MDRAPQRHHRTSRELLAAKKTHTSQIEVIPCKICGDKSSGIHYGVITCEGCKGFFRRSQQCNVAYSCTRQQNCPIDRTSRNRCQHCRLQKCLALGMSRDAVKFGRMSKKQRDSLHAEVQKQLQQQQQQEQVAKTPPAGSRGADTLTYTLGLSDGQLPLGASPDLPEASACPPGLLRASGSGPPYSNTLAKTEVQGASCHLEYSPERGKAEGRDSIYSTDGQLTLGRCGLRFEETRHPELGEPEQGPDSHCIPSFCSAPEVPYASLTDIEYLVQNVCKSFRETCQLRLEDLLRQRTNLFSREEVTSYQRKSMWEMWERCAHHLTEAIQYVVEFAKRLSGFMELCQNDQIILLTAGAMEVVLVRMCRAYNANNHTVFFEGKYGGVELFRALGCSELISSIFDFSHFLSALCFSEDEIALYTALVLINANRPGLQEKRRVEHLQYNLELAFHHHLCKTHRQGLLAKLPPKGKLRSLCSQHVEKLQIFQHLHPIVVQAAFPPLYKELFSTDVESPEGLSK
#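 ROR gamma transcriptional activity was tracked as Gal4-UAS luciferase output in stably transfected Drosophila Schneider cells, with compound added 1 hr before 700 uM copper sulfate induction and a 20 hr ambient-temperature incubation.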
# Starred values were filed as active, the others as inactive; ? = inconclusive; . = not tested or not shown; [ ] = dose if it differs, or a comment. Unless noted, calls follow the shape of the dose curve; as a rule, active = well fitted curve in the direction sought with a large enough effect; inconclusive = small, poorly fitted or top-dose-only effect, or another doubt; inactive = no such curve, though single readings can be large; an effect the other way counts as inactive or inconclusive. % is scaled to controls: 0 for no effect and ±100 for the full control effect.
SMILES,TDP1 cell noCPT,Gal4-VP16 FLuc,IL1B secr inh,DT40 TDP1 CPT,ELG1 repair inh,RORgamma inh
COc1c(C)cc(C(=O)C2CCCN(Cc3cccc(C)n3)C2)cc1C (stereo unspecified),21µM*,13µM*,19,?,?,2.2µM*
O=C(Nc1cccc(C(F)(F)F)c1)C1CCCN1S(=O)(=O)c1cccc2nsnc12 (stereo unspecified),?,.,.,18µM*,.,.
Oc1ccc2c3c1O[C@H]1c4[nH]c5c(c4C[C@@]4(O)[C@@H](C2)N(CC2CC2)CC[C@]314)C[C@]1(O)[C@H]2Cc3ccc(O)c4c3[C@@]1(CCN2CC1CC1)[C@@H]5O4,-4%,-4%,.,-5%,.,29%
CCOC(=O)/C(C#N)=C1/SC(C)C(=O)N1c1ccc(Br)cc1 (stereo unspecified),-12%,-24%,-4,0%,7%,11µM*
C/C(=C/CCC(C)[C@H]1CC[C@@]2(C)C3=C(CC[C@]12C)[C@@]1(C)CCC(=O)C(C)(C)[C@@H]1CC3)C(=O)O (stereo partly specified),?,-8%,0,?,6%,5%
C[C@@H]1CN([C@@H](C)CO)C(=O)CCCn2nncc2CO[C@@H]1CN(C)C(=O)Oc1ccc2ccccc2c1,?,.,21,-28%,.,.
O=Cc1cn(Cc2ccccc2F)c2ccccc12,15µM*,-15%[10 µM],?,21µM*,?,2µM*
Clc1cccc2ccccc12,.,1%,.,.,.,-19%
O=C(N/N=C/c1c(O)n(Cc2ccccc2)c(=O)[nH]c1=O)c1ccccc1O,-27%,?,32,5%,11%,11µM*
CC(C)c1c(CN(C)[C@@H](C)Cc2ccccc2)n(C)n(-c2ccccc2)c1=O,.,14%[17 µM],.,.,.,-1%[16.9 µM]
Cc1ccc(NC(=O)C2C3CCCC2C3c2ccccc2)c(C)c1 (stereo unspecified),23µM*,-7%,-1,?,11%,-1%[10 µM]
CC(=O)NC(Cc1ccc(N(CCCl)CCCl)cc1)C(=O)NC(CC(C)C)C(=O)O (stereo unspecified),15µM*,-7%,0,?,12%,-15%
O=C1c2ccccc2-n2nnc(-c3ccccc3)c2C2c3ccccc3CCN12 (stereo unspecified),7.3µM*,.,52,16µM*,.,.
CCOC(=O)c1c(NC(=O)C(c2ccccc2)c2ccccc2)sc2c1C1CCN2CC1,23µM*,?,-19,21µM*,?,-12%
COc1cc(CCN)cc(OC)c1OC,-13%[92.5 µM],.,.,5%[92.5 µM],.,.
CCc1ccc(NC(=O)c2ccc(F)c(S(=O)(=O)N3CCc4ccccc4C3)c2)cc1,21µM*,.,.,?,.,.
CCCc1cc2c(n1Cc1ccco1)C(C)C1CN(C(=O)c3ccccc3)C(C)(C(=O)OC)C21 (stereo unspecified),.,4%,.,.,.,19%
COCC(C)OC(=O)c1c(N)n(Cc2ccco2)c2nc3ccccc3nc12 (stereo unspecified),?,-2%,-10,-4%,.,?
O=c1c2ccccc2nc(CSc2ncnc3nc[nH]c23)n1-c1ccc(Cl)c(Cl)c1,10µM*,-5%,12,7.1µM*,?,-4%
CN(C)C(=O)Nc1ccc(Cl)cc1,.,19%,.,.,.,-1%
CCCNC(=O)N1[C@H]2CC[C@@H]1C(C(=O)OC)=C(c1ccc(F)cc1F)C2,?,.,25,?,19%,.
CC(C)C1C(=O)N2CCCC2[C@]2(O)O[C@@](NC(=O)[C@@H]3C=C4c5cccc6[nH]cc(c56)C[C@H]4N(C)C3)(C(C)C)C(=O)N12 (stereo partly specified),?,-10%,.,9.4µM*,.,6%
CCc1ccc(NC(=O)c2ccc(F)c(S(=O)(=O)N3CCC4(CC3)OCCO4)c2)cc1,21µM*,.,.,?,.,.
Cc1o[nH]c(=O)c1C[C@@H](N)C(=O)O,-1%,0%,.,1%,.,-7%
Cc1nc(-c2nc(-c3c(C(=O)NNC(=O)c4ccc(Cl)cc4)noc3C)cs2)cs1,?,?,11,-6%,?,10µM*
SMILES,TDP1 cell noCPT,Gal4-VP16 FLuc,IL1B secr inh,DT40 TDP1 CPT,ELG1 repair inh,RORgamma inh
c1cc2c(cc1[C@H]1OC[C@@H]3[C@H]1CO[C@H]3c1ccc3c(c1)OCO3)OCO2,-39%,-22%,.,-45%,.,40%
Cn1cc(C(=O)NC2CC2)c2ccccc21,-8%,-8%,-1,8%,24%,-4%
O=S(=O)(c1ccccc1)C1CN1c1c(F)c(F)c(F)c(F)c1F (stereo unspecified),?,.,0,-19%,.,.
CCOC(=O)CNC(=O)CNC(=O)c1nn(-c2ccc(OC)c(Cl)c2)c(=O)c2ccccc12,-5%,-5%,-2,?,5%,28%
CCCCn1c(N)c(N(CC(C)C)C(=O)c2cc(Br)c(Br)s2)c(=O)[nH]c1=O,23µM*,.,-26,?,.,.
CCCCC/C=C\C/C=C\C/C=C\CCCCC(=O)NCCO,.,-7%,.,.,.,-20%
O=C(OCC(=O)c1ccc([N+](=O)[O-])cc1)/C(=C\c1ccc(Cl)cc1)NC(=O)c1ccccc1,?,-4%,?,?,-4%,25%
C/C=C1\NC(=O)[C@H](C)NC(=O)[C@@H](NC(=O)[C@H](Cc2ccc(O)cc2)NC(=O)[C@@H](NC(=O)/C(C)=C/C)C(C)C)[C@@H](C)OC(=O)[C@H](CCCc2ccc(O)cc2)NC(=O)[C@@H](CCC(=O)O)NC1=O,1%,.,18,1%,.,.
CC(C)=CC1C(C(=O)OCc2coc(Cc3ccccc3)c2)C1(C)C (stereo unspecified),.,-11%,.,.,.,6%
CN1CCCCC1c1cccnc1 (stereo unspecified),-2%,.,.,-3%,.,.
CCC(=O)O[C@@H]1[C@@H](OC(C)=O)[C@@]2(O)C(C[C@H](O)C2(C)C)[C@](C)(O)[C@H]2CC[C@@H]3[C@@H](O)[C@]12C[C@@]3(C)O (stereo partly specified),-3%,-3%,24,-16%,-4%,3%
CC(C)C[C@H]1CNC(=S)N1CC1CCN(CC2CCC(C(C)(C)C)CC2)CC1 (stereo partly specified),16µM*,.,-22,16µM*,.,.
COc1cc(C2Nc3c(C)cc(C)cc3-c3cc(C)nn32)cc(OC)c1O (stereo unspecified),4.1µM*,.,.,5.8µM*,.,.
COc1ccc(-n2nnnc2C(c2ccccc2OC(F)(F)F)N2CCC3(CC2)C(=O)NCN3c2ccccc2)cc1 (stereo unspecified),23µM*,.,0,18µM*,.,.
COc1ccc2c3c1O[C@H]1[C@@H](O)C=C[C@H]4C(C2)NCCC341 (stereo partly specified),.,2%,.,.,.,-7%
COc1cc([C@@H]2c3cc4c(cc3[C@H](O)[C@H]3COC(=O)[C@@H]23)OCO4)cc(OC)c1OC,0.025µM*,.,.,0.071µM*,.,.
CC(=O)Nc1c2sscc-2n(C)c1=O,.,0.25µM*,.,.,.,0.4µM*
CN(C)c1ccc(C(O)P(=O)(OCc2ccccc2)c2ccc(N(C)C)cc2)cc1 (stereo unspecified),?,-10%,-15,?,-1%,13%

# High-throughput results deposited in PubChem BioAssay by National Center for Advancing Translational Sciences (NCATS).
